Active and inactive are the calls of the source.
Key:
[1] = tested on: Plasmodium falciparum Sir2 (PF13_0152, Sir2A); assay: Plasmodium falciparum Sir2A binding compounds – biochemical, small-molecule microarray, 635 nm fluorescence, primary screen (AID 1098); conditions: fluorescence 635 nm, higher = more signal;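 also: score merges spot fluorescence intensity with its signal-to-noise ratio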
[2] = probe aDKK1 binding to arrayed compounds – biochemical, biotinylated probe, 635/667 nm fluorescence, primary screen (AID 1099); conditions: small-molecule microarray, higher = more signal;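 also: score merges 667nm spot fluorescence with signal to noise across triplicate slides; reference of the scale not given here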
[3] = probe aCHRDL2 binding to arrayed compounds – biochemical, biotinylated probe, 635/667 nm fluorescence, primary screen (AID 1100); conditions: small-molecule microarray, higher = more signal
[4] = change in splice reporter luminescence, either direction, cell-based, HEK293, spliceosome inhibition project, primary screen (AID 1101); conditions: HEK293 splicing luciferase reporter, 24 h, higher = more signal, called active from +8 up or from −8 down;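 also: HEK293 cells carrying a splicing-competent luciferase reporter gene; test concentration not given here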
[5] = target: Fibroblast growth factor 10 (Homo sapiens) (UniProt O15520); assay: compounds binding fibroblast growth factor 10 – biochemical, small-molecule microarray, 635 nm fluorescence, primary screen (AID 1102); conditions: FGF10 binding, fluorescence 635 nm, higher = more signal
Sequence of Fibroblast growth factor 10 (Homo sapiens) (O15520 whole entry, looked up): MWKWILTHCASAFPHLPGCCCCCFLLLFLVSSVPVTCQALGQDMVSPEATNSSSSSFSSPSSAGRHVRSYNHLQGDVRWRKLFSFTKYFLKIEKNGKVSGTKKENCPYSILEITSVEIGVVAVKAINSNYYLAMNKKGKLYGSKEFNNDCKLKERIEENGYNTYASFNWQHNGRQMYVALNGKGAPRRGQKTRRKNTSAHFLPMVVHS

[6] = tested on: glycogen synthase kinase-3 (GSK3A per assay name; protocol says GSK3B); assay: compounds binding glycogen synthase kinase-3 – biochemical, small-molecule microarray, 635 nm fluorescence, GSK3A, primary screen (AID 1103); conditions: fluorescence 635 nm, higher = more signal; also: the record names both GSK3A and GSK3B
[7] = target: Epidermal growth factor receptor (Homo sapiens) (UniProt P00533); assay: compounds binding epidermal growth factor receptor – biochemical, small-molecule microarray, 635 nm fluorescence, primary screen (AID 1104); conditions: EGFR binding, higher = more signal;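 also: score merges 667 nm emission intensity with spot signal to noise over triplicate slides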
Sequence of Epidermal growth factor receptor (Homo sapiens) (P00533 whole entry, looked up): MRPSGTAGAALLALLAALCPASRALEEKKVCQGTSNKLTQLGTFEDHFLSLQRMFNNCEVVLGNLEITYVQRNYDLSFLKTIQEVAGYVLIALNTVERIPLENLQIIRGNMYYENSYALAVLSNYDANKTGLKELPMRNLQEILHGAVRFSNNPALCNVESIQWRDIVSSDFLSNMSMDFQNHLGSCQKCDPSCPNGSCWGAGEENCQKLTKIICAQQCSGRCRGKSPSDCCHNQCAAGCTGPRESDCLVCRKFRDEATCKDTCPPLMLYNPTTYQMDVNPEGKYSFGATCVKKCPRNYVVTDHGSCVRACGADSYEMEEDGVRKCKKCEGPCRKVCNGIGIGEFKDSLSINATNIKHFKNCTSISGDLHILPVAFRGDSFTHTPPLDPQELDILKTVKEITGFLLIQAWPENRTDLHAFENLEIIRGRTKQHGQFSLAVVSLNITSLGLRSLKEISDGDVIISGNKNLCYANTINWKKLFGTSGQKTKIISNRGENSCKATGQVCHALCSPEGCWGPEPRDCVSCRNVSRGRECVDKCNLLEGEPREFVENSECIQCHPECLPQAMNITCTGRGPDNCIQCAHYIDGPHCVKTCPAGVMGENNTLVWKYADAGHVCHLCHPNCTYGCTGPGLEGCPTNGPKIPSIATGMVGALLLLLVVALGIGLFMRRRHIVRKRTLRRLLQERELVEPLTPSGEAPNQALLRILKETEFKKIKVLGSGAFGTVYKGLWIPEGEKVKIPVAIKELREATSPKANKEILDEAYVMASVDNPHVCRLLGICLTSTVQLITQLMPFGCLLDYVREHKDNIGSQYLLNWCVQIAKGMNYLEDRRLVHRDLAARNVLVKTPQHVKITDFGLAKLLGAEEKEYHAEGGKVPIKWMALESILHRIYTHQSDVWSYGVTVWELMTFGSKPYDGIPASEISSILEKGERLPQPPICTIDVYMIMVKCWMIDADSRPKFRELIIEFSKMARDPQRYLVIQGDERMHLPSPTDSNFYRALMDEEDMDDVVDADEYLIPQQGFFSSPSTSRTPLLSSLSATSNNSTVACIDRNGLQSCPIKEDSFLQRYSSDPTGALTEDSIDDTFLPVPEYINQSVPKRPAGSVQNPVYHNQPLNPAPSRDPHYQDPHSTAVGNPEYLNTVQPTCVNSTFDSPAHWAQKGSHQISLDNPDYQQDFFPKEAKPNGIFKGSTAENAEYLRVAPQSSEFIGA

[8] = target: Follistatin-related protein 3 (Homo sapiens) (UniProt O95633); assay: compounds binding follistatin-related protein 3 – biochemical, small-molecule microarray, 635 nm fluorescence, primary screen (AID 1105); conditions: FSTL3 binding, higher = more signal;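 also: score merges emission near 667 nm and signal to noise per printed spot across three slides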
Sequence of Follistatin-related protein 3 (Homo sapiens) (O95633 whole entry, looked up): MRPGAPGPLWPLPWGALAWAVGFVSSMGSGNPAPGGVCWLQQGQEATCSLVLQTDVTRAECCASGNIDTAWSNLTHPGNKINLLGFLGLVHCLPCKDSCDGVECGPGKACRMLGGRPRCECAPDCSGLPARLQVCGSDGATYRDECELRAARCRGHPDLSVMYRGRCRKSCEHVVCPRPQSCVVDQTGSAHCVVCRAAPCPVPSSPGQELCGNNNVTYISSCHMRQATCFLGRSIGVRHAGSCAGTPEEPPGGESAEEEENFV

[9] = target: Dickkopf-related protein 1 (Homo sapiens) (UniProt O94907); assay: small molecules binding DKK1 protein – biochemical, small-molecule microarray, 635 nm fluorescence scan, primary screen (AID 1106); conditions: higher = more signal;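 also: score merges emission near 667 nm with signal to noise over three replicate slides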
Sequence of Dickkopf-related protein 1 (Homo sapiens) (O94907 whole entry, looked up): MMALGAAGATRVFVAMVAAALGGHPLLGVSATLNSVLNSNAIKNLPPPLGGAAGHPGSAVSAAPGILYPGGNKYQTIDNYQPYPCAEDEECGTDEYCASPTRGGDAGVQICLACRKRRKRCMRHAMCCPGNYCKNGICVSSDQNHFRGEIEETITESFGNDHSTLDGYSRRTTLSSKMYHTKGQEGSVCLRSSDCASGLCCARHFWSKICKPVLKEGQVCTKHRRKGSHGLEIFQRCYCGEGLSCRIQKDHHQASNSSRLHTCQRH

[10] = tested on: Inhibin beta A chain (activin A); assay: small molecules binding activin A – biochemical, small-molecule microarray, 635 nm fluorescence scan, primary screen (AID 1107); conditions: INHBA, higher = more signal;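 also: mouse activin A protein probed at 4.33 µg/mL on printed slides; score merges bound-protein fluorescence near 667 nm with spot signal-to-noise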

Structure (SMILES) | composite z-score [1] | composite z-score [2] | composite z-score [3] | z-score [4] | composite z-score [5] | composite z-score [6] | composite z-score [7] | composite z-score [8] | composite z-score [9] | composite z-score [10]
CCc1cc2c(nc1CC)CCN(CCC(C)=NO[C@@H]1O[C@H](COC(C)=O)[C@@H](OC(C)=O)[C@H](OC(C)=O)[C@H]1OC(C)=O)C2 | 0.8 | -0.0154 | -0.82 | -0.763 (inactive) | 1.14 | 0.642 | 0.905 | 1.32 | 1.32 | 0.703
COc1ccc(COC(=O)NN=C2C[C@@H](O)[C@@H](O)[C@@H]3[C@@H]4C(=O)N(Cc5ccccc5)C(=O)[C@@H]4CC[C@@H]23)cc1 | 0.0233 | -0.12 | -0.249 | -0.221 (inactive) | 0.193 | 0.256 | 0.375 | 0.253 | 0.227 | -0.0039
C=CC[C@@H]1C=CC(ON=C(C)C)[C@@H](CO)O1 (stereo not given in full) | 0.24 | -0.011 | -0.127 | 0.304 (inactive) | -0.766 | -0.689 | 0.0691 | -0.899 | -0.307 | 1.14
COC(OC)[C@@H](C)[C@H](OC)[C@@H](C)[C@H](OC)c1ccccc1 | -0.15 | -0.185 | -0.449 | -1.31 (inactive) | 0.0549 | -0.485 | 0.231 | 0.327 | 0.392 | 0.499
CCOC(=O)CCN1C(=O)[C@H]2[C@H]3[C@H](O)[C@H](O)CC(=NNC(=O)OCc4ccc(OC)cc4)[C@H]3CC[C@H]2C1=O | 0.14 | 0.127 | 0.0124 | -0.352 (inactive) | -0.186 | 0.071 | 0.459 | 0.449 | 0.132 | 0.747
COc1ccc(COC(=O)NN=C2C[C@@H](O)[C@@H](O)[C@@H]3[C@@H]4C(=O)N(c5cccc(Oc6ccccc6)c5)C(=O)[C@@H]4CC[C@H]23)cc1 | 0.328 | 0.543 | 1.2 | -1.27 (inactive) | -0.0908 | -0.944 | -0.479 | -0.226 | -0.767 | 0.212
CC(CCC(=O)OC[C@H]1O[C@H](C#Cc2ccccc2)C=C[C@@H]1Oc1ccc(C)cc1)=NOC(C)CN1CCCCc2nc(C)c(C)cc21 (stereo not given in full) | 0.508 | -0.241 | 0.159 | -0.176 (inactive) | 0.0616 | -0.555 | -0.598 | -0.159 | 0.191 | 0.69
COC(=O)CC=C[C@@H](C)[C@@H](C=NOC[C@@H](O)COCc1ccco1)NS(=O)(=O)c1ccc(C)cc1 | 0.406 | -0.87 | -1.13 | 0.46 (inactive) | -0.168 | -0.268 | 0.497 | 0.914 | 0.864 | 1.65
CCCNC(=O)OC[C@H]1O[C@H](CCON=C2c3cc(OC)ccc3O[C@H](c3cccc(OC)c3)[C@H]2O)C=C[C@@H]1Oc1ccc(OC)cc1 | 0.204 | 0.0079 | -0.0136 | -0.553 (inactive) | 0.744 | 0.21 | 0.474 | 0.54 | 0.273 | -0.479
C=CC[C@@H]1C=C[C@H](ON=C(C)CCN2CCCc3nc(C)c(C)cc32)[C@@H](CO)O1 | 1.14 | 0.381 | 0.331 | 0.0487 (inactive) | 1.01 | 1.15 | 0.759 | 1.47 | 1.32 | 2.04
CCOC(=O)[C@H](Cc1ccccc1)NC(=O)CCC1CC(OC(=O)NCc2ccc3c(c2)OCO3)CC2(CCCC(COC(=O)NCCc3ccc(Cl)cc3)O2)O1 (stereo not given in full) | 0.667 | -0.188 | -0.509 | -2.3 (inactive) | 0.471 | 1.27 | 0.549 | 0.69 | 0.531 | 0.0209
COC(=O)[C@@H]1CC[C@H](C)[C@@H](c2ccc(Br)cc2)N1 | -0.725 | 0.297 | 0.321 | -0.181 (inactive) | -0.0529 | -0.879 | 0.377 | -0.391 | 0.187 | 0.894
CCOC(=O)CCN1C(=O)[C@H]2[C@H]3[C@H](O)[C@H](O)CC(=NOCC=C(C)CCC=C(C)C)[C@H]3CC[C@H]2C1=O | -0.319 | 0.28 | -0.154 | 0.0511 (inactive) | 0.245 | -0.709 | 0.52 | -0.789 | -0.185 | -1.82
CC(=O)OC[C@H]1O[C@@H](ON=C(C)CCN2CCCCc3nc(C)c(C)cc32)[C@H](OC(C)=O)[C@@H](OC(C)=O)[C@@H]1OC(C)=O | 0.834 | -0.208 | -0.664 | -1.29 (inactive) | 1.23 | 1.19 | 1.11 | 1.28 | 1.39 | 0.328
C[C@@H]1C=CCC(=O)OC[C@H](C)C(=O)N[C@@H](Cc2ccccc2)C(=O)OC1 | -0.0137 | -0.526 | -0.683 | -1.03 (inactive) | 0.3 | -0.0825 | 0.643 | 0.582 | 0.909 | -0.289
CCCC[C@H]1CN2[C@@H](CC[C@@H](C)[C@@H]2c2ccc(Br)cc2)C(=O)O1 | 0.801 | -0.1 | -0.442 | 0.541 (inactive) | 0.28 | 0.707 | 0.457 | 0.562 | 0.296 | 0.0442
CCOC(=O)[C@H](CC(C)C)NC(=O)CCC1CC(OC(=O)NCc2ccc3c(c2)OCO3)CC2(CCCC(COC(=O)NCc3ccccc3)O2)O1 (stereo not given in full) | 0.58 | -0.197 | -0.495 | -0.403 (inactive) | 0.713 | 0.486 | 0.316 | 0.675 | 0.425 | -0.0973
CCOC(=O)CCN1C(=O)[C@H]2[C@H]3[C@H](O)[C@H](O)CC(=NNC(=O)OCc4ccccc4)[C@H]3CC[C@H]2C1=O | 0.108 | -0.467 | -1.17 | 0.325 (inactive) | -0.193 | -0.296 | 0.345 | 0.373 | 0.766 | 1.62
C[C@@H]1CC[C@H]2C(=O)O[C@@H](COc3ccc(C(C)(C)C)cc3)CN2[C@H]1c1ccc(Br)cc1 | 0.418 | -0.251 | -0.427 | 0.0739 (inactive) | 0.0543 | 0.158 | -0.0032 | 0.0224 | 0.191 | 0.0996
O=C(NN=C1C[C@@H](O)[C@@H](O)[C@@H]2[C@@H]3C(=O)N(Cc4ccc5c(c4)OCO5)C(=O)[C@@H]3CC[C@@H]12)OCc1ccccc1 | -0.0768 | 0.618 | 0.828 | -1.41 (inactive) | -0.319 | -0.456 | -0.254 | -0.408 | -0.465 | 0.319
CC(CCC(=O)OC[C@H]1O[C@H](C#Cc2ccccc2)C=C[C@@H]1Oc1ccc(C)cc1)=NOC(C)CN1CCCc2nc(C)c(C)cc21 (stereo not given in full) | 0.839 | -0.143 | -0.35 | 0.00662 (inactive) | 0.732 | 0.727 | 0.335 | 0.694 | 0.397 | 0.531
COc1cccc([C@H]2Oc3ccc(OC)cc3C(=NO[C@@H](C)c3cc(-c4c(C)cc(C)cc4C)no3)[C@@H]2O)c1 | 0.288 | 0.838 | 1.53 | -0.328 (inactive) | -1.66 | -0.532 | -2.38 | -1.99 | -3.26 | 0.313
CO[C@@H]1COC(=O)[C@H](CCSC)NC(=O)CC=C[C@@H](C)COC(=O)[C@@H]2CCCN2C(=O)CC=C[C@H]1C | 0.275 | -0.337 | -0.584 | -0.595 (inactive) | 0.779 | 0.745 | 0.898 | 0.909 | 1.01 | 0.4
COC(=O)[C@H](Cc1ccccc1)NC(=O)[C@@H](C)CO | -0.535 | 0.629 | 0.389 | -1.36 (inactive) | 0.477 | 0.0595 | 0.651 | 1.03 | 0.671 | 1.1
O=C1C[C@H](c2ccccc2)[C@H](c2ccc(Br)cc2)O1 | -0.159 | 0.0628 | -0.939 | -0.823 (inactive) | 0.193 | -0.826 | 0.127 | -0.093 | 0.278 | 0.266
CC(C)=CCCC(C)=CCON=C1C[C@@H](O)[C@@H](O)[C@@H]2[C@@H]3C(=O)N(Cc4ccc5c(c4)OCO5)C(=O)[C@@H]3CC[C@H]12 | 0.567 | -0.101 | -0.257 | 0.294 (inactive) | 0.797 | 0.327 | 0.426 | 0.821 | 0.35 | 1.02

Reference: PubChem BioAssay
